Screens: PubChem BioAssay, National Center for Advancing Translational Sciences (NCATS)
The list is not random: actives were taken first. Their share in the collection is about 17%.
TDP1 block: blocks human tyrosyl-DNA phosphodiesterase 1; Potency, µM (titrated, usually from 130 µM), for inactives: at the highest dose activity change, negative = inhibition, most hits filed as inhibitors; actives 0.28% (n = 350,000); recombinant TDP1, AlphaScreen DNA substrate cleavage; Q9NUW8; also: % is scaled to controls: 0 for no effect and ±100 for the full control effect; nearly all actives have a fitted effect of over 40% in size
Target sequence (Q9NUW8 whole entry, looked up): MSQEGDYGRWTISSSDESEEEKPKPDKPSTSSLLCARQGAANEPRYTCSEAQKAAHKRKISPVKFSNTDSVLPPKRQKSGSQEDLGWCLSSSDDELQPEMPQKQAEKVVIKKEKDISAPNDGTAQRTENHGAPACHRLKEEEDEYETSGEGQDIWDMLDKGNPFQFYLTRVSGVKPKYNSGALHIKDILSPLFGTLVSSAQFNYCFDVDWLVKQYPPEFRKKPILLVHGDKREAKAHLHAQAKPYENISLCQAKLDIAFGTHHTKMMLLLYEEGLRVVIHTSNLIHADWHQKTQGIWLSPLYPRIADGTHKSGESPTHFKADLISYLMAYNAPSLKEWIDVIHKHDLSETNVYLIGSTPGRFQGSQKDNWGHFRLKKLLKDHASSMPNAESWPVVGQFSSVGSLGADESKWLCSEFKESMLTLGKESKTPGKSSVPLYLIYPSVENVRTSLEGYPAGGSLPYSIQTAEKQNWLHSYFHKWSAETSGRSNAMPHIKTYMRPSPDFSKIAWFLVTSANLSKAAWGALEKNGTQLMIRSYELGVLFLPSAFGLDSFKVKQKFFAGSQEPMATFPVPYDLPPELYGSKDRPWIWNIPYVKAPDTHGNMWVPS
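AlphaScreen read-out: signal falls as enzyme removes the 3' tyrosine-FITC from a 5'-biotinylated DNA oligo (15 nM, 5 min, RT). Enzyme was E. coli-made recombinant Tdp1 at 1 nM, exposed to compound for 15 min beforehand; beads 10 ug/ml, 10 min.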
ClpP mod: qHTS Assay for Activators of ClpP. purified B. subtilis ClpP, FRET peptide cleavage, 20 min. Potency, µM (top dose mostly 57.5 µM), for the others: at the top dose activity change, negative = active. actives 1.9% (n = 340,000); active = well fitted falling curve with a large enough effect; inconclusive = small, poorly fitted or top-dose-only effect; inactive = no such curve, though single readings can be large or run the other way; also: the source files actives as falling curves though it sought activators and does not explain the sign; nearly all actives have a fitted effect of over 65% in size
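Buffer: 100 mM Tris/HCl pH8, 100 mM KCl, 0.05% low protease BSA, 2.5% glycerol, 0.01% Tween-20. ClpP 10 microg/mL final; 20 min RT; delta FRET normalized to ADEP and DMSO controls.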
TDP1 cell CPT: DT40-hTDP1 cell growth loss with CPT. actives 12% (n = 420,000). Potency, µM (series often up to 46.2 µM), for the others: at the top dose activity change, negative = growth inhibition, most hits filed as inhibitors. chicken DT40 Tdp1-/-;hTDP1 cells + 20 nM CPT, ATP luminescence, 48 h; also: % is scaled to controls: 0 for no effect and ±100 for the full control effect; nearly all actives have a fitted effect of over 55% in size
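Chicken DT40 Tdp1-/- cells complemented with human TDP1, 400 cells/well, exposed to compounds plus 20 nM camptothecin for at least 48 h at 37 C; viability read as ATP content by CellTiter-Glo luminescence.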
DT40 TDP1 no CPT: qHTS for Inhibitors of human tyrosyl-DNA phosphodiesterase 1 (TDP1): qHTS in cells in absence of CPT; DT40 Tdp1-/- hTDP1 cells, no CPT, ATP luminescence, 48 h; actives 15% (n = 420,000); Potency, µM (top dose mostly 46.2 µM), inactives show at the top dose activity change, negative = growth inhibition, hits mostly inhibitors; also: % is scaled to controls: 0 for no effect and ±100 for the full control effect; nearly all actives have a fitted effect of over 55% in size
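Stably hTDP1-transfected Tdp1-null chicken DT40 cells were treated with library compounds minus camptothecin and grown for at least 48 hr at 37 °C, after which cellular ATP was quantified by luminescence.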
An asterisk follows results filed as active; [ ] = dose if it differs, or a comment. Unless noted, calls follow the shape of the dose curve; as a rule, active = well fitted curve in the direction sought with a large enough effect; inconclusive = small, poorly fitted or top-dose-only effect, or another doubt; inactive = no such curve, though single readings can be large; an effect the other way counts as inactive or inconclusive. Potency is read from the fitted curve at half-maximal effect.

What do the screens show for `Cc1ccc(S(=O)(=O)CCC(=O)OCC(=O)Nc2sccc2C#N)cc1`?
ClpP mod: -0.2%; TDP1 cell CPT: -14.7%; DT40 TDP1 no CPT: -15.6%

How did CC1CCCCN1CCNC(=O)c1cc2c(=O)n(C)c3ccccc3c2n1C (stereo not given) do in these assays?
TDP1 block: 0.0%; ClpP mod: 4.4%; TDP1 cell CPT: inconclusive; DT40 TDP1 no CPT: inconclusive

Results for COc1cccc(Cn2ncc3c4sc(SC)cc4n(C)c3c2=O)c1 ?
TDP1 block: 0.3%

Results for CCOc1ccc(-c2cccc(NC(=O)c3ccco3)c2)nn1 ?
TDP1 block: 0.5%; ClpP mod: 1.6%; TDP1 cell CPT: inconclusive; DT40 TDP1 no CPT: 20.6µM*

What do the screens show for `CCOc1ccccc1-n1nnnc1SCC(=O)N(C)C1CCS(=O)(=O)C1` (stereo not given)?
ClpP mod: -1.6%; TDP1 cell CPT: -6.2%; DT40 TDP1 no CPT: -8.3%

How did COC(CN(C(=O)CCl)C(C(=O)NC1CCCCC1)c1ccc(C)cc1)OC (stereo not given) do in these assays?
TDP1 block: 0.0%; ClpP mod: 1.3%; TDP1 cell CPT: 16.4µM*; DT40 TDP1 no CPT: 13µM*

How did COc1ccc(/C=C(/NC(=O)c2ccccc2)C(=O)N/N=C/c2cccs2)cc1OC do in these assays?
TDP1 block: 5.1%; ClpP mod: -2.6%; TDP1 cell CPT: -1.9%; DT40 TDP1 no CPT: -2.9%

What do the screens show for `O=C(NCC1CCCO1)c1cc(Br)c(Br)s1` (stereo not given)?
TDP1 block: 1.6%; ClpP mod: -2.6%; TDP1 cell CPT: -8.2%; DT40 TDP1 no CPT: 6.1%

What do the screens show for `COc1ccc(NC(=O)C2CCCO2)cc1` (stereo not given)?
TDP1 block: 2.5%; ClpP mod: -2.8%; TDP1 cell CPT: 2.4%; DT40 TDP1 no CPT: 18.2%

What do the screens show for `CCc1ccccc1NC(=O)C(C)n1nc(-c2ccc(C)c(C)c2)ccc1=O` (stereo not given)?
ClpP mod: -9.5%; TDP1 cell CPT: 23.1µM*; DT40 TDP1 no CPT: inconclusive

What do the screens show for `O=C(CSc1nc2cc(C(=O)NC3CCCC3)ccc2c(=O)n1CC1CCCO1)c1cccc(Cl)c1` (stereo not given)?
TDP1 block: 0.0%; ClpP mod: -5.5%; TDP1 cell CPT: 20.6µM*; DT40 TDP1 no CPT: 23.1µM*

Results for CC1(C)S[C@@H]2[C@H](NC(=O)Cc3ccccc3)C(=O)N2[C@@H]1C(=O)O ?
TDP1 block: -4.3%

What do the screens show for `CCOC(=O)c1nc(Nc2ccccc2OC)c2ccccc2n1`?
ClpP mod: 1.3%; TDP1 cell CPT: 11.6µM*; DT40 TDP1 no CPT: 2.59µM*

Results for CCc1nc2c(OCc3ccc(F)cc3)cccn2c1N(C)C(=O)c1ccc(C)cc1 ?
ClpP mod: -3.2%; TDP1 cell CPT: 14.6µM*; DT40 TDP1 no CPT: inconclusive

Results for COC(=O)COc1ccc(NC(=O)c2ccco2)cc1 ?
TDP1 cell CPT: -15.4%; DT40 TDP1 no CPT: -15.0%

Results for CN(C)CCNc1ccc(CO)c2sc3ccc(O)cc3c(=O)c12 ?
ClpP mod: -5.4%; TDP1 cell CPT: 0.0259µM*; DT40 TDP1 no CPT: 0.146µM*

What do the screens show for `S=C(NC1CC1)N1CCN(c2ccc(Cl)cc2)CC1`?
TDP1 block: 5.4%; ClpP mod: 0.9%; TDP1 cell CPT: 14.6µM*; DT40 TDP1 no CPT: inconclusive

Results for O=C(CC(=O)NCCc1ccccc1)NCCc1ccccc1 ?
TDP1 block: 9.2%; TDP1 cell CPT: 19.0%; DT40 TDP1 no CPT: -14.8%

What do the screens show for `Cc1ccc(S(=O)(=O)c2c(N)n(NC(=O)c3ccco3)c3nc4ccccc4nc23)cc1`?
TDP1 block: -1.0%; ClpP mod: 8.91µM*; TDP1 cell CPT: -0.6%; DT40 TDP1 no CPT: 7.4%

How did Cc1ccc(-c2nc3cnccn3c2Nc2c(C)cccc2C)o1 do in these assays?
TDP1 block: 2.5%; ClpP mod: -13.1%; TDP1 cell CPT: 5.8µM*; DT40 TDP1 no CPT: 10.3µM*

What do the screens show for `COc1ccccc1N1CCN(C2CCN(C(=O)COc3ccccc3)CC2)CC1`?
ClpP mod: 0.4%; TDP1 cell CPT: -12.5%; DT40 TDP1 no CPT: 7.8%

What do the screens show for `O=C(N/N=C/c1ccc([N+](=O)[O-])o1)c1cc(-c2ccncc2)nc2ccccc12`?
TDP1 block: -4.0%; ClpP mod: -3.4%; TDP1 cell CPT: 7.08µM*; DT40 TDP1 no CPT: 3.16µM*

What do the screens show for `CC(C)c1ccc(C2CC(=O)Nc3cc4c(cc32)OCCO4)cc1` (stereo not given)?
TDP1 block: -4.3%[12.3 µM]; ClpP mod: -0.2%; TDP1 cell CPT: inconclusive; DT40 TDP1 no CPT: 29.1µM*

How did CCC(=O)Nc1sc2c(c1C#N)CCC2 do in these assays?
TDP1 block: 2.5%; TDP1 cell CPT: -7.1%; DT40 TDP1 no CPT: -18.4%

Results for CC(=O)c1cccc([N+](=O)[O-])c1 ?
TDP1 block: -0.4%; ClpP mod: 2.3%; TDP1 cell CPT: 2.8%; DT40 TDP1 no CPT: 5.7%

What do the screens show for `Cc1ccc(OCC(=O)N(Cc2ccccc2)c2ccccn2)cc1`?
TDP1 block: -1.1%; ClpP mod: 1.6%; TDP1 cell CPT: -14.7%; DT40 TDP1 no CPT: 1.3%

What do the screens show for `COc1cc2c(cc1N)-c1ccc(N)cc1C2=O`?
ClpP mod: -5.1%; TDP1 cell CPT: inconclusive; DT40 TDP1 no CPT: 16.4µM*

What do the screens show for `CCn1nc(C)c(CN2CCC(C(=O)Nc3cccc(-c4cccc(Cl)c4)c3)CC2)c1C`?
TDP1 block: 4.5%; ClpP mod: 2.6%; TDP1 cell CPT: inconclusive; DT40 TDP1 no CPT: inconclusive

What do the screens show for `COc1ccc(/C=C/c2onc(C)c2S(=O)(=O)N2CCC(C(=O)N3CCCCCC3)CC2)cc1`?
TDP1 block: 1.0%; ClpP mod: -26.6%; TDP1 cell CPT: inconclusive; DT40 TDP1 no CPT: inconclusive

What do the screens show for `CC(C)C(=O)N1CCN(c2ccc(NC(=O)c3cccs3)cc2)CC1`?
TDP1 block: 0.0%; ClpP mod: 2.5%; TDP1 cell CPT: inconclusive; DT40 TDP1 no CPT: inconclusive

What do the screens show for `COC(=O)Cc1ccc(NC(=S)NCCSc2ccc(Cl)cc2)cc1`?
TDP1 block: 4.2%; TDP1 cell CPT: inconclusive; DT40 TDP1 no CPT: 20.6µM*

How did Cc1cc(C)cc(NC(=O)CSc2nnc(CNC(=O)c3ccco3)n2C)c1 do in these assays?
TDP1 block: 0.8%; ClpP mod: -1.3%; TDP1 cell CPT: inconclusive; DT40 TDP1 no CPT: 29.1µM*

How did O=C(CC(=O)c1ccccc1)Nc1ccc([N+](=O)[O-])cc1 do in these assays?
TDP1 cell CPT: 23.1µM*; DT40 TDP1 no CPT: inconclusive

What do the screens show for `COc1ccc(CN2CCN(C(=O)c3ccc(S(=O)(=O)NCc4ccco4)cc3)CC2)cc1F`?
TDP1 block: -10.6%; ClpP mod: 0.2%; TDP1 cell CPT: 9.2µM*; DT40 TDP1 no CPT: inconclusive
